Drawing on PubChem BioAssay (NCATS), this text covers Potency and activity (max response) for 27 compounds.

Assay [1] is described as follows: Viability qHTS for spleen associated tyrosine kinase inhibitor (SYKi) drug resistant MV4-11 cells (AID 1963824). Note: nearly all actives have a fitted effect of over 35% in size. In outline: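 CellTiter-Glo luminescence, read 10 min after reagent addition, reports viability after a 72 hr compound exposure. Cells are an MV4-11 line made resistant to SYK inhibition, seeded at 500 per well onto compound-containing plates.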
In general terms: In qHTS, concentration-response curves come from the screen itself.

Assay [2] can be described thus: Cellular viability qHTS for adrenocortical cancer (ACC) cell line SW-13 (AID 1963989).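 For activity (max response): cells grown in serum-free medium with ITS supplement; % is set by controls: 0 for no effect and ±100 for the full control effect.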 Note: nearly all actives have a fitted effect of over 65% in size. The conditions noted are these: SW-13 ACC cells viability, CellTiter-Glo, 48 h; activity (max response): active compounds read low. Summed up: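 Viability was read as CellTiter-Glo luminescence after 48 h compound treatment (up to 46 uM final) of SW-13 cells grown serum-free; titration curves were fit with a four-parameter logistic model to give IC50 and efficacy.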

The nature of assay [3]: Cellular viability qHTS for adrenocortical cancer (ACC) cell line NCI-H295R (AID 1963990). Note: nearly all actives have a fitted effect of over 60% in size. Summed up:
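CellTiter-Glo ATP luminescence, read 48 h after compound addition, measured viability of NCI-H295R adrenocortical cells grown serum-free with ITS. Final concentrations spanned up to 46 uM. Data normalized to DMSO and doxorubicin, fitted for IC50 and maximal response.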

Structures are written as SMILES. Several values for one entry are separate records, joined by “and”; a condition that tells them apart may be missing. Equal values may be shown once. Results filed as inconclusive are left out. Values without a mark were called inactive. Activity calls are given as the source filed them. Calls come from the whole dose curve; as a rule, active = well fitted curve in the direction sought with a large enough effect; inconclusive = small, poorly fitted or top-dose-only effect, or another doubt; inactive = no such curve, though single readings can be large; an effect the other way counts as inactive or inconclusive.
Potency is the fitted concentration of half-maximal effect.

For the compound `COc1nc(OCc2cccc(-c3ccccc3)c2C)ccc1CNCCNC(C)=O`, the Potency was 3.72 µM (active) in assay [1], 7.94 µM (active) in assay [2] and 6.31 µM (active) in assay [3].
Turning to `O=C1CC[C@@H](C(=O)O)N1`, the Potency entry in assay [1] and in assay [3] was “inactive” each time. Further, the activity (max response) in assay [2] is -6.66%.
For `Clc1ccccc1CN1CCc2sccc2C1`, the Potency in assay [1] is 18.8 µM (active). For the same compound, the activity (max response) in assay [2] was 1.55%. The Potency result in assay [3] is “inactive”.
In the case of `CCCC(=O)Nc1ccc(O)c(C(C)=O)c1`, the Potency entry in assay [1] and in assay [3] was “inactive” in each case. In addition, in assay [2], the activity (max response) is 10.4%.
As to `COc1ccc2c(c1)CC[C@@H]1[C@@H]2CC[C@]2(C)[C@@H](NCCCCCCN3C(=O)C=CC3=O)CC[C@@H]12`, the Potency in assay [1] was 5.25 µM (active). In addition, the activity (max response) in assay [2] is -14.7%. The Potency result in assay [3] was “inactive”.
For the compound `C[C@H]1CNCCCN1S(=O)(=O)c1cccc2cncc(F)c12`, the Potency result in assay [1] and in assay [3] was “inactive” throughout. The activity (max response) in assay [2] is -17.2%.
As to `Cc1ccc(Sc2ccccc2N2CCNCC2)c(C)c1`, the figures for the Potency in assay [1], in assay [2] and in assay [3] were 4.68 µM (active), 25.1 µM (active) and 3.55 µM (active), respectively.
Take `COc1cc(N2CCC(N3CCN(C)CC3)CC2)ccc1Nc1ncc(Cl)c(Nc2ccccc2P(C)(C)=O)n1`: the Potency in assay [1] was 130 nM (active) and 23.5 nM (active); in assay [2], 1 µM (active); in assay [3], 1.12 µM (active).
Take `O=C(O)CNC(=O)CNC(=O)CNC(=O)CSC(=O)c1ccccc1`: the Potency result in assay [1] and in assay [3] was “inactive” throughout. In assay [2], the activity (max response) is -23.1%.
Consider `C[n+]1c2cc(N)ccc2cc2ccc(N)cc21` (tested in a mixture with another compound), for which the Potency in assay [1] is 1.88 µM (active); in assay [2] it was 2.31 µM (active); in assay [3], 1.3 µM (active).
Take `CC1=C(/C=C/C(C)=C/C=C/C(C)=C/C(=O)O)C(C)(C)CCC1`: the Potency in assay [1] is 1.06 µM (active) and 468 nM (active). The activity (max response) in assay [2] is -7.6% and 3.95%. Also, in assay [3], the Potency result was “inactive”.
As for `C/C(=C(\CCO)SS/C(CCO)=C(\C)N(C=O)Cc1cnc(C)nc1N)N(C=O)Cc1cnc(C)nc1N`, the Potency entry in assay [1] and in assay [3] was “inactive” in each case. In addition, in assay [2], the activity (max response) is 7.36%.
`C#C[C@]1(O)CC[C@H]2[C@@H]3CCC4=CC(=O)CC[C@@H]4[C@H]3CC[C@@]21CC`: the Potency in assay [1] was 9.34 µM (active). In addition, the activity (max response) in assay [2] was -2.48% and -7.29%. Besides, the Potency entry in assay [3] was “inactive”.
Take `COc1cc(NC(C)CCCN)c2ncccc2c1` (stereo unspecified): the figures for the Potency in assay [1], in assay [2] and in assay [3] were 5.31 µM (active), 4.61 µM (active) and 8.2 µM (active), respectively.
As to `COc1nc(N)nc2c1ncn2C1OC(CO)C(O)C1O` (stereo unspecified), the Potency entry in assay [1] and in assay [3] was “inactive” in each case. For the same compound, the activity (max response) in assay [2] is 12%.
On to `Cc1cc(Oc2ccc3nc(COc4ccc(CC5SC(=O)NC5=O)cc4)n(C)c3c2)cc(C)c1N` (stereo unspecified), for which, in assay [1], the Potency is 16.6 µM (active). In addition, in assay [2], the activity (max response) was -6.08%. Moreover, the Potency result in assay [3] was “inactive”.
For the compound `O=c1ncccn1[C@@H]1O[C@H](CO)[C@@H](O)[C@H]1O`, the Potency in assay [1] is 16.6 µM (active). Further, the activity (max response) in assay [2] is -5.69%. Besides, in assay [3], the Potency result is “inactive”.
With `O=C(Nc1ccc(C(=O)O)c(O)c1)c1ccccc1`, the Potency entry in assay [1] and in assay [3] was “inactive” in each case. Moreover, the activity (max response) in assay [2] is 1.55%.
As for `CCOC(=O)C1=C(C)NC(C)=C(C(=O)OCC)C1c1ccccc1/C=C/C(=O)OC(C)(C)C`, the figures for the Potency in assay [1], in assay [2] and in assay [3] were 4.73 µM (active), 16.4 µM (active) and 6.51 µM (active), respectively.
The corresponding values for `COc1cc(NS(C)(=O)=O)ccc1Nc1c2ccccc2nc2ccccc12` are 0.468 µM (active), 5.62 µM (active) and 8.91 µM (active).
On to `Cc1cc(/C=c2/sc3nc4ccccc4n3c2=O)c(C)n1-c1ccccc1`, for which, in assay [1], the Potency is 10.5 µM (active). For the same compound, the activity (max response) in assay [2] was -15.5%. Further, the Potency entry in assay [3] is “inactive”.
`CC(C)=CCC/C(C)=C/CC/C(C)=C/C(=O)OCC(=O)[C@@]1(O)CC[C@H]2[C@@H]3CCC4=CC(=O)C=C[C@]4(C)[C@H]3[C@@H](O)C[C@@]21C`: in assay [1], the Potency was 9.44 µM (active). The activity (max response) in assay [2] was 9.99%. Further, in assay [3], the Potency entry is “inactive”.
For the compound `CC(CNC1CCCCC1)OC(=O)c1ccccc1` (stereo unspecified), the Potency entry in assay [1] and in assay [3] was “inactive” throughout. In addition, the activity (max response) in assay [2] is -5.58%.
For the compound `COc1ccc(COc2ccc(Cc3cnc(N)nc3N)cc2OC)cc1`, the Potency in assay [1] was 7.31 µM (active). Further, the activity (max response) in assay [2] was -16.4%. The Potency entry in assay [3] is “inactive”.
On to `Cc1ccc(O)cc1`, for which the Potency entry in assay [1] and in assay [3] was “inactive” in each case. In addition, the activity (max response) in assay [2] is 11.5%.
As for `C[C@@H]1C(=O)OC2[C@H](O)[C@]34[C@H]5C[C@@H](C(C)(C)C)[C@]36[C@@H](OC(=O)[C@@H]6O)O[C@@]4(C(=O)O5)[C@]21O` (stereo partly specified), the Potency entry in assay [1] and in assay [3] was “inactive” throughout. Besides, in assay [2], the activity (max response) is 5.05%.
With `CC/C(=C(\c1ccccc1)c1ccc(OCCN(C)C)cc1)c1ccccc1`, the Potency in assay [1] is 10.8 µM (active) and 18.8 µM (active); in assay [2], 6.31 µM (active); in assay [3], 11.2 µM (active) and 16.4 µM (active).
